High-throughput results as filed in PubChem.
Tg IFNy HTS: blocks Toxoplasma gondii growth in the presence of IFN-gamma | Toxoplasma gondii growth in IFN-gamma-treated host cells; stronger effect = lower value | activity change, negative = inhibition, % (test concentration not listed) | actives 3.8% (n = 69,000) | AID 1259416; in the data active = activity change below about -70%, passing the limit was not always enough;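 also: host cells are HeLa cells infected with Toxoplasma gondii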
Each line names hits and unclear results; the compound was inactive in the other large screens; ! = not confirmed by another sample. Many of the other results were omitted from the sample, so hits are more common in it than they were.

Cc1cc(F)ccc1NC(=O)c1c(O)c2cccnc2n(-c2ccccc2)c1=O	none
Cc1ccc(CN(Cc2cc3cccc(C)c3[nH]c2=O)C(=O)c2ccco2)cc1	Tg IFNy HTS -79
Cc1cccc(OC2CCN(C(=O)Cc3cccc4cccnc34)CC2)c1	none
O=c1oc2ccccc2cc1-c1csc(-c2ccccc2Cl)n1	none
COc1ccc(/C=C/C(=O)N2CCCC(c3nc(C)ncc3Cc3ccccc3)C2)cc1 (stereo not drawn)	none
Cc1nc2[nH]nc(C)n2c(=O)c1CC(=O)Nc1ncc(Cc2ccccc2F)s1	none
CC1CCN(C(=O)c2csc(-c3ccc(N4CCCC4)nc3)n2)CC1	none
Cc1ccccc1N1CCCN(Cc2cnc(N3CCCC3)s2)CC1	none
O=C1Cc2cc(CCN3CCN(c4nsc5ccccc45)CC3)c(Cl)cc2N1	Tg IFNy HTS -80.5
COCCN1CCC2(CC1)CN(C(=O)c1ccco1)c1ccc(F)cc12	none
COc1cccc(-c2cnc(N(C)C)nc2C2CCCN(C(=O)Cc3c(C)noc3C)C2)c1 (stereo not drawn)	none
O=C(Nc1cccc(Cl)c1)c1c(O)c2cccnc2n(-c2ccccc2)c1=O	none
CC(C)c1ncc(C(=O)N2CCN(C)C3(CCN(C)CC3)C2)c(=O)[nH]1	none
O=C(NCC(c1cccnc1)c1c[nH]c2ccccc12)Nc1ccc(Br)cc1F (stereo not drawn)	Tg IFNy HTS -116.2
C=CCNC(=O)c1ccc(-c2cnc3ccccc3c2)o1	Tg IFNy HTS -82.2
CCc1cnc(C)nc1-c1ccc(-c2ccn[nH]2)cc1	none
Cn1cc(CN2C[C@H]3CCCO[C@H]3[C@H](NS(C)(=O)=O)C2)cn1	none
CCc1ccc(OCC(=O)Nc2ccc(-c3nc(-c4ccccc4)co3)cc2)cc1	none
COCCN1CCC2(CC1)CC(CC(N)=O)c1ccc(F)cc12 (stereo not drawn)	none
CC(C)C(=O)N1CCN(Cc2cnn(C)c2)CC2(CCCC(=O)N2)C1 (stereo not drawn)	none
COCCC(=O)N1CC2CN(C(=O)CCc3ccccc3)C2C1 (stereo not drawn)	none
CN1C(=O)CCc2cc(NC(=O)c3ccc(OC(F)(F)F)cc3)ccc21	none
Cc1cc(C(=O)Nc2ccc3c(c2)C(=O)N(C)[C@@H]2CC[C@@H](CC(=O)NCc4ccc(-c5ccccc5)cc4)O[C@@H]2CO3)no1	none
COc1ccc(S(=O)(=O)N2CCC[C@@H]2Cn2nnc(-c3ccccn3)n2)cc1	none
CN1CCc2ccccc2Cc2[nH]c3ccccc3c2CC1	none
CCC(=O)NCc1csc(C2CCN(C(=O)Cc3ccc(Cl)cc3)CC2)n1	none
O=C(Nc1ccc(Cl)cc1)c1c(O)c2cccnc2n(-c2cccc(F)c2)c1=O	Tg IFNy HTS -102
O=C(Cc1ccc(Cl)cc1Cl)N1CCC[C@@H]1[C@@H](O)c1nccs1	none
O=C(CCC(=O)N1CC(=O)Nc2ccccc21)Nc1cccc(-n2cccn2)c1	none
Cc1cn(C2CC(O)C(CO)O2)c(=O)[nH]c1=O (stereo not drawn)	none
COc1ccc(C(=O)Nc2ccc(N3CCCC3)cc2)cc1OC	none
COC(=O)c1sccc1-c1ccc(-c2ccn(S(=O)(=O)c3ccc(Cl)cc3)n2)o1	none
Cc1ccc(C(=O)NCC2CCC(c3nnc(-c4ccc(C)nc4)o3)CC2)cc1 (stereo not drawn)	none
CC(C)(C)C1CCc2nc(-c3cccnc3)nc(Nc3cccc(C(F)(F)F)c3)c2C1 (stereo not drawn)	Tg IFNy HTS -73
COc1ccc(-c2ccccc2[C@H]2[C@@H](CO)N(C(=O)NC3CCCCC3)[C@H]2C#N)cc1	Tg IFNy HTS -72.4
COc1ccc(-c2csc(NC(=O)Cn3cc(C)cn3)n2)cc1OC	none
CC(=O)N1CCC(N2CCCC2c2nc(-c3ccncc3)no2)CC1 (stereo not drawn)	none
Cc1noc(C)c1-c1nc2c([nH]1)CC(c1ccc(Cl)cc1)CNC2=O (stereo not drawn)	none
Cc1ccsc1S(=O)(=O)N1CC(c2cccnc2)C1	none
CC1COC2(CCN(c3ccc(C#N)cc3)CC2)C1 (stereo not drawn)	Tg IFNy HTS -90
Cc1ccc(C(CNC(=O)c2cc3n(n2)CCN(C)C3)N2CCOCC2)o1 (stereo not drawn)	none
O=C(Nc1ccccc1SCCS(=O)(=O)c1ccc(Cl)cc1)c1cccs1	none
CCCCOc1ccc2c(=O)c(-c3cc(C(=O)OC)oc3C)c(C(F)(F)F)oc2c1C	Tg IFNy HTS -108
CNC(=O)c1cc(S(=O)(=O)N[C@@H]2C[C@@H](CO)N(C)C2)cs1	none
Cc1ccc2nc(-c3ccc(N=C4C(=O)Nc5ccccc54)cc3)sc2c1	none
Cc1nn2c(COc3ccc(NS(=O)(=O)c4ccccc4)cc3)nnc2c2ccccc12	none
c1cnc(N2CCC3(CCN(Cc4nccs4)CC3)C2)nc1	none
Cc1cc(C)c(CSc2nccn2C)c(C)c1	none
O=S(=O)(c1ccc2c(c1)CCCC2)N1CCC2(CC1)NCCN=C2NCc1ccccc1F	none
CCCc1cc(C(=O)Nc2ccc(N(CC)CC)cc2)nn1-c1ccccc1	none
Cc1ccc(-c2nc(CSc3nc4c(=O)[nH]cnc4n3-c3ccc(C)cc3)c(C)o2)cc1	Tg IFNy HTS -94.9
COc1ccc(-c2cc(CC(=O)c3ccccc3)cc(-c3ccc(OC)cc3)n2)cc1	none
CCOC(=O)c1cc(NC(=O)c2ccc(F)c(Cl)c2)ccc1Oc1cncc(Cl)c1	Tg IFNy HTS -89.6
O=C(c1ccc(Cl)cc1)N1CCC2(CC1)Nc1cc(F)ccc1-n1cccc12	none
CN1C(=O)c2cc(NC(=O)c3ccc4c(c3)OCO4)ccc2OC[C@H]2O[C@@H](CC(=O)O)CC[C@@H]21	none
CCN(C)c1ncnc2c1CCN(C(=O)c1ccnnc1)CC2	none
COCCNC(=O)Cn1cc(CN(C)c2ccc3c(c2)OCCO3)c2ccccc21	none
Cc1oc(-c2ccc(NC(=O)c3ccc(Br)cc3)cc2)nc1Cn1cccn1	none
O=C(Nc1ccccc1Cl)c1c(O)c2cccnc2n(-c2cccc(F)c2)c1=O	Tg IFNy HTS -87
O=C(CCSc1ccccc1)Nc1nncs1	none
N#Cc1cccc(-c2ccc(C3[C@@H]4CN(Cc5ccccc5)C[C@H]3N4)cc2)c1 (stereo partly drawn)	none
CNC(=O)CC1CC2(CCN(S(=O)(=O)c3cccs3)CC2)c2ccccc21 (stereo not drawn)	none
O=C(c1cnccn1)N1CCC(c2nc3ccc(-c4cccc(F)c4)cn3n2)CC1	Tg IFNy HTS -71.5
CCn1c(CN2CCN(S(=O)(=O)N3CCOCC3)CC2)cnc1SC	none
O=C(CSc1nnc(-c2ccco2)o1)N1c2ccccc2Sc2ccc(Cl)cc21	none
CN1CC2(CCN(C(=O)c3[nH]ncc3Cl)CC2)CC1C(=O)O (stereo not drawn)	none
Fc1ccc(-c2noc(-c3ccc4c(c3)OCO4)n2)cc1	none
CCOc1ccc(-c2nc(Cc3noc(-c4cccnc4)n3)c(C)o2)cc1	none
CCCCC[C@H](CC(=O)NO)C(=O)N[C@H](C(=O)N1CCC[C@H]1CO)C(C)C	Tg IFNy HTS -77
Cc1ccc(C(=O)NCCSCc2ccccc2Cl)cc1	none
Cc1ccc2[nH]c3c(c2c1)CCNC31C(=O)Nc2ccccc21 (stereo not drawn)	none
Cc1occc1-c1nnc(SCC(=O)Nc2sc3c(c2C(N)=O)CCC3)n1C	none
Cc1ccc(Nc2nc(-c3nnc(-c4ccc(F)cc4)o3)nc3ccccc23)cc1	none
Cc1nn(C(C)CC(=O)NC(C)c2ccccc2)c(C)c1C (stereo not drawn)	none
COC1COC2(CCN(C(=O)Cc3ccccn3)CC2)C1 (stereo not drawn)	Tg IFNy HTS -98.1
CCc1cc(=O)[nH]c(NC2CCN(C(=O)N3c4ccccc4Sc4ccccc43)CC2)n1	Tg IFNy HTS -117.3
C[C@@H]1CN([C@H](C)CO)C(=O)c2ccccc2-c2ccccc2CO[C@H]1CN(C)C(=O)Nc1ccc(-c2ccccc2)cc1	Tg IFNy HTS -76
